Publication PMC5540273 (PLoS ONE, 2017)

Tests used:
Conditions in all cases: concentration: 1 μM, replicates: in singlicate; n = 1
PAK6 = system: PAK6
PAK7 = system: PAK7
PCTK1 = system: T1, PCTK1
T1 construct: gene CDK16

PCTK2 = system: T2, PCTK2
T2 construct: gene CDK17

PCTK3 = system: T3, PCTK3
T3 construct: gene CDK18

PDGFRA = system: PDGFRA
PDGFRB = system: PDGFRB
PDPK1 = system: PDPK1
PFTAIRE2 = system: PFTAIRE2
PFTK1 = system: T4, PFTK1
T4 construct: gene CDK14

PHKG1 = system: PHKG1
PHKG2 = system: PHKG2
PIK3C2B = system: PIK3C2B
PIK3C2G = system: PIK3C2G
PIK3CA = system: PIK3CA
PIK3CB = system: PIK3CB
PIK3CD = system: PIK3CD
PIK3CG = system: PIK3CG
PIK4CB = system: T5, PIK4CB
T5 construct: gene PI4KB

PIKFYVE = system: PIKFYVE
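Note: KINOMEscan kinase panel screen.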

Row | Structure (SMILES) | %Inh (PAK6) | %Inh (PAK7) | %Inh (PCTK1) | %Inh (PCTK2) | %Inh (PCTK3) | %Inh (PDGFRA) | %Inh (PDGFRB) | %Inh (PDPK1) | %Inh (PFTAIRE2) | %Inh (PFTK1) | %Inh (PHKG1) | %Inh (PHKG2) | %Inh (PIK3C2B) | %Inh (PIK3C2G) | %Inh (PIK3CA) | %Inh (PIK3CB) | %Inh (PIK3CD) | %Inh (PIK3CG) | %Inh (PIK4CB) | %Inh (PIKFYVE)
1 | COc1cccc(-c2cc(-c3c[nH]nc3-c3ccccn3)ccn2)c1 [GW680338] | 3% | 9% | 0% | 0% | 8% | 0% | 8% | 0% | 10% | 1% | 2% | 10% | 7% | 11% | 4% | 3% | 0% | 9% | 0% | 0%
2 | COc1ccc(CNC(=O)NC2CCN(c3ccnc(Nc4cc(OC)c(OC)c(OC)c4)n3)C2)cc1 (centres unmarked) [GSK1379748] | 0% | 2% | 7% | 0% | 0% | 15% | 54% | 0% | 9% | 0% | 0% | 31% | 0% | 0% | 0% | 0% | 3% | 0% | 46% | 6%
3 | Cc1csc(-c2nc(Nc3ccncc3)c3ccccc3n2)n1 [GW869640] | 0% | 8% | 20% | 0% | 12% | 36% | 0% | 0% | 21% | 5% | 14% | 1% | 37% | 31% | 13% | 50% | 26% | 30% | 57% | 78%
4 | Cc1cc(N2Cc3ccccc3C2)nc(Nc2ccc(S(=O)(=O)N3CCOCC3)cc2)n1.Cl [GSK1669917] | 0% | 0% | 0% | 0% | 0% | 0% | 2% | 0% | 0% | 23% | 14% | 0% | 0% | 0% | 0% | 0% | 0% | 48% | 100% | 0%
5 | Cc1cccc(-c2nc(C)cc(Nc3ccncc3)n2)n1 [GSK257997] | 0% | 0% | 9% | 0% | 15% | 0% | 11% | 0% | 14% | 24% | 0% | 7% | 0% | 0% | 3% | 0% | 0% | 5% | 0% | 27%
6 | CC(C)(C)c1ccc(C(=O)Nc2cn3cc(Cl)ccc3n2)cc1 | 0% | 27% | 0% | 0% | 0% | 12% | 71% | 0% | 0% | 0% | 0% | 0% | 0% | 0% | 0% | 0% | 0% | 0% | 0% | 4%
7 | O=C(Nc1n[nH]c2nc(-c3nccs3)c(Br)cc12)C1CC1 [SB-742251] | 0% | 0% | 45% | 18% | 26% | 0% | 14% | 0% | 4% | 14% | 0% | 0% | 0% | 0% | 0% | 0% | 0% | 0% | 0% | 14%
